Some test systems named below: SR leukemia; RPMI-8226 leukemia; OVCAR-8 ovarian; OVCAR-5 ovarian; OVCAR-4 ovarian; IGROV1 ovarian; OVCAR-3 ovarian; HS 578T breast; NCI/ADR-RES ovarian; BT-549 breast; MDA-MB-435 melanoma; SW-620 colon; MCF7 breast; HCT-116 colon; HCC-2998 colon; KM12 colon; SK-OV-3 ovarian; T-47D breast.
Holding throughout (test): NCI-60 one-dose screen, 48 h (100 = growth as untreated, 0 = no growth, -100 = all killed)
Holding throughout (conditions): 10 µM unless noted

This is part of a sample that, as a whole, favours compounds with a hit. Of some 83,000 tested, about 20% had one in any assay.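 Compound tested at a single concentration for 48 hours in 96-well plates; a percent growth value below 10 was scored as active.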 Unmarked numbers belong to inactive results. Active and inactive are the calls of the source.

As for `COc1cc2oc(-c3cccc(C(=O)Nc4ccc(C#N)cc4)c3)cc(=O)c2c(O)c1OC`, the growth in the assay on SR leukemia is 62.2%; with RPMI-8226 leukemia, 51.3%; with OVCAR-8 ovarian, 29.1%; in the assay with OVCAR-5 ovarian it was 66.5%; in the assay on OVCAR-4 ovarian it was 11.7%; in the assay on IGROV1 ovarian it was 84.6%. Moreover, the growth in the assay on OVCAR-3 ovarian is 51.3%; in the assay on HS 578T breast it was 83.4%; with NCI/ADR-RES ovarian it was 51.2%; with BT-549 breast it was 44.7%; in the assay on MDA-MB-435 melanoma it was 68.3%; in the assay with SW-620 colon it was 78%. Besides, the growth in the assay on MCF7 breast is 48.5%; in the assay with HCT-116 colon, 55.5%; with HCC-2998 colon it was 83.1%; in the assay with KM12 colon, 38.9%.

For the molecule `CC(C)OCCCNCC(=O)Nc1ccc(S(=O)(=O)c2ccc(NC(=O)CNCCCOC(C)C)cc2)cc1`, the growth in the assay on SR leukemia is 61.6%; in the assay on RPMI-8226 leukemia, 92.8%; in the assay on OVCAR-8 ovarian, 105%; in the assay on OVCAR-5 ovarian, 116%; in the assay with SK-OV-3 ovarian, 111%; in the assay with IGROV1 ovarian, 75.9%. The growth with OVCAR-3 ovarian was 105%; in the assay on HS 578T breast it was 87.6%; in the assay on NCI/ADR-RES ovarian, 112%; with T-47D breast it was 103%; with BT-549 breast it was 102%; with MDA-MB-435 melanoma, 101%. The growth in the assay on MCF7 breast is 85.8%; in the assay with HCT-116 colon, 81.3%; with HCC-2998 colon it was 73.8%; in the assay on KM12 colon it was 99.8%.

Consider `CCCCCCCCn1cc(C2=C(c3coc4ccc(OC)cc34)C(=O)NC2=O)c2ccccc21`, for which the growth with SR leukemia is 119%; with RPMI-8226 leukemia it was 119%; in the assay on OVCAR-8 ovarian, 94.2%; in the assay with OVCAR-5 ovarian, 90.8%; with OVCAR-4 ovarian it was 106%; with IGROV1 ovarian it was 104%. In addition, the growth with OVCAR-3 ovarian was 107%; in the assay on NCI/ADR-RES ovarian, 101%; in the assay on T-47D breast it was 115%; in the assay on BT-549 breast, 87.4%; in the assay on MDA-MB-435 melanoma, 102%; in the assay on SW-620 colon, 99.1%. Moreover, the growth with MCF7 breast was 91.8%; in the assay on HCT-116 colon, 104%; with HCC-2998 colon, 104%.

As to `COc1cc(NC(=O)c2cccc(-c3cc(=O)c4c(O)c(OC)c(OC)cc4o3)c2)cc(OC)c1OC`, the growth was 54.4% with SR leukemia; 27% in the assay on RPMI-8226 leukemia; 23.1% in the assay on OVCAR-8 ovarian; 77.4% in the assay on OVCAR-5 ovarian; 58.6% in the assay with OVCAR-4 ovarian; 70.4% in the assay on IGROV1 ovarian. The growth is 23.8% in the assay on OVCAR-3 ovarian; -3.91% (active) in the assay with HS 578T breast; 49.4% in the assay on NCI/ADR-RES ovarian; 7% (active) with BT-549 breast; 65.4% with MDA-MB-435 melanoma; 73.3% with SW-620 colon. Further, the growth in the assay with MCF7 breast is 49.4%; in the assay on HCT-116 colon, 44.8%; in the assay with HCC-2998 colon it was 66%; in the assay with KM12 colon, 53.9%.

On to `CCc1cc(Cc2cc(CC)cc(C(C)(C)C)c2O)c(O)c(C(C)(C)C)c1`, for which the growth with SR leukemia was -13.6% (active); in the assay on RPMI-8226 leukemia it was 7.4% (active); with OVCAR-8 ovarian it was 20.4%; in the assay on OVCAR-4 ovarian, 14.3%; in the assay with SK-OV-3 ovarian it was 20.6%; in the assay with IGROV1 ovarian it was 36.3%. The growth with OVCAR-3 ovarian is 32.1%; with T-47D breast it was -0.979% (active); in the assay with BT-549 breast, 40.5%; in the assay on MDA-MB-435 melanoma it was 18.4%; in the assay with SW-620 colon, 23.3%; in the assay with MCF7 breast, 11.2%. Besides, the growth was 6.96% (active) in the assay on HCT-116 colon, 4.71% (active) in the assay on HCC-2998 colon and 19.4% with KM12 colon.

For `COc1cc2c(c(OC)c1OC)C(=O)/C(=C/c1cc(C)c(O)c(C)c1)S2`, the growth with SR leukemia was 33.8%; in the assay on RPMI-8226 leukemia it was 21.8%; in the assay with OVCAR-8 ovarian, 41.5%; with OVCAR-5 ovarian, 65.2%; in the assay with OVCAR-4 ovarian, 51.8%; in the assay on IGROV1 ovarian it was 45.7%. Besides, the growth in the assay on OVCAR-3 ovarian was 8.16% (active); in the assay on HS 578T breast it was 29.4%; with T-47D breast, 47.6%; in the assay on BT-549 breast, 56.9%; with MDA-MB-435 melanoma, -37.2% (active); in the assay with SW-620 colon, 39.3%. For the same molecule, the growth was 21.7% in the assay with MCF7 breast, 33.2% with HCT-116 colon, 46.4% with HCC-2998 colon and 20.9% with KM12 colon.

Turning to `COc1cc2c(O)n(CCCn3ccnc3)c3c4cnc5cccc(c(=O)c3c2cc1OC)c54`, the growth is 25% in the assay on SR leukemia; 19.4% with RPMI-8226 leukemia; 35.3% in the assay with OVCAR-8 ovarian; 83.1% in the assay with OVCAR-5 ovarian; 50.9% in the assay on OVCAR-4 ovarian; 46.2% in the assay with IGROV1 ovarian. In addition, the growth in the assay with OVCAR-3 ovarian was 44.7%; in the assay with NCI/ADR-RES ovarian it was 98.3%; in the assay on T-47D breast it was -6.91% (active); in the assay on BT-549 breast, 27.6%; in the assay on MDA-MB-435 melanoma it was 51%; with MCF7 breast, 10.8%. Further, the values for the growth in the assay with HCC-2998 colon and in the assay with KM12 colon were 70.4% and 61%, respectively.

On to `COc1ccc(O)c(-c2cc(-c3ccccc3)c(C#N)c(=O)[nH]2)c1`, for which the growth with SR leukemia was 89%; in the assay on RPMI-8226 leukemia it was 81.2%; with OVCAR-8 ovarian it was 96.3%; in the assay on OVCAR-5 ovarian, 124%; in the assay on SK-OV-3 ovarian, 92.6%; with IGROV1 ovarian, 98.8%. The growth with OVCAR-3 ovarian was 95.9%; in the assay with HS 578T breast, 89.6%; in the assay on NCI/ADR-RES ovarian, 97.3%; in the assay with T-47D breast, 79.3%; in the assay with BT-549 breast, 70.6%; in the assay on MDA-MB-435 melanoma, 102%. The growth was 105% in the assay on SW-620 colon; 87.5% with MCF7 breast; 89.7% in the assay with HCT-116 colon; 99.8% with HCC-2998 colon; 90.8% with KM12 colon.

In the case of `CC(=O)c1ccc2c(c1)CCN2`, the growth in the assay with SR leukemia is 93.4%; with RPMI-8226 leukemia, 94.7%; in the assay on OVCAR-8 ovarian, 99.5%; in the assay with OVCAR-5 ovarian, 101%; in the assay on SK-OV-3 ovarian it was 99.9%; in the assay with IGROV1 ovarian it was 117%. Besides, the growth was 124% in the assay with OVCAR-3 ovarian; 114% in the assay with HS 578T breast; 110% in the assay on NCI/ADR-RES ovarian; 105% with T-47D breast; 106% in the assay on BT-549 breast; 111% in the assay with MDA-MB-435 melanoma. In addition, the growth in the assay on SW-620 colon is 113%; with MCF7 breast, 98.3%; in the assay on HCT-116 colon, 100%; in the assay with KM12 colon it was 110%.

(Values after PubChem BioAssay (NCI).)
